Measured values published in PubChem BioAssay AID430 (Sanford-Burnham Center for Chemical Genomics, 2006).
The whole screen tested about 63,000 compounds, of which about 1,100 (1.7%) were called active. For the sample, actives were picked, then their nearest neighbours and some compounds at random. Results with a measured potency or affinity are listed apart. A number with no mark means an inactive call. Rule as the data show it: active = cytotoxicity above about 50%; inactive = the rest.

experiment: HPDE-C7 pancreatic duct cell viability loss – fluorescence, HTS (AID 430); details: HPDE-C7 pancreatic duct cells viability, at 10 µM, hits give high values;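 also: cells exposed to compound for 48 hours before viability readout; 0% = vehicle and 100% = reference cytotoxic drug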

SMILES	cytotoxicity
Cc1ccc2c(c1)nnn2C1CCN(C(=O)C2CCCCC2)CC1	-12.5%
Fc1ccc(-n2c(-c3ccco3)nc3nc4ccccc4nc32)cc1	-1.1%
O=c1cc(CN2CCN(c3ccc(F)cc3)CC2)nc2sccn12	-3.4%
CCOC(=O)c1ccc(NC(=O)c2cc(S(=O)(=O)N3CCOCC3)ccc2O)cc1	3.3%
Cc1c(NC(=O)c2cc(-c3ccccc3)on2)c(=O)n(-c2ccccc2)n1C	-4.6%
CCOC(=O)c1csc(NC(=O)CSc2nnnn2-c2ccc(OCC)cc2)n1	-21.4%
Cc1ccc(S(=O)(=O)Cn2nnnc2C(CC(C)C)N2CCN(C(=O)c3ccco3)CC2)cc1 (configuration not stated)	4.4%
CN(C)/C=C1\N=C(c2ccc3c(c2)OCO3)OC1=O	-1.7%
CC1(C)CC(=O)c2sc(NC(=O)CN3C(=O)CCC3=O)nc2C1	-5.4%
COc1ccc(C(CNC(=O)Cn2[nH]c(=O)c3ccccc3c2=O)N2CCCC2)cc1 (configuration not stated)	1.8%
COc1ccc2nc(SCC(=O)NC(C)C)[nH]c2c1	-13.4%
COc1ccc2nc(-c3ccccc3)[nH]c2c1	-3.7%
COc1ccc(Cl)cc1NC(=O)Cn1c(=O)n2nc(C)nc2c2ccccc21	7.2%
CCOC(=O)c1c(N)sn(-c2ccccc2)c1=S	-2%
CCCCNC(=O)c1c(N)n(/N=C/c2cccnc2)c2nc3ccccc3nc12	4%
Cc1[nH]c2ccc(-c3nnc(SCC(=O)c4ccccc4F)o3)cc2c1C	66.4% (active)
CCS(=O)(=O)CCSc1nc2ccccc2s1	-17.4%
Cc1ccc(C(=O)C2=C(O)C(=O)N(c3ncccn3)C2c2cccc(Cl)c2)o1 (configuration not stated)	22.7%
CCOc1ccccc1N1CC(O)=C(c2nc3ccccc3s2)C1=N	65.2% (active)
CCOC(=O)/C=C(\C)Sc1cc(=O)oc2ccccc12	78.4% (active)
COc1ccc(S(=O)(=O)NCCC(=O)NCc2cccs2)cc1	-13.7%
CCOC(=O)C1=C(N)n2c(s/c(=C/c3ccco3)c2=O)=C(C(=O)OC)C1c1ccco1 (configuration not stated)	75.9% (active)
CSc1nc(N)nc(SCC(=O)C23CC4CC(CC(C4)C2)C3)c1C#N	74% (active)

SMILES	cytotoxicity
CCN(CC)C(=O)CSC1=C(C#N)C(c2ccco2)C(C(=O)OCCOC)=C(C)N1 (configuration not stated)	-11%
COc1ccc(-c2noc(-c3ccccc3Cl)n2)cc1OC	0.6%
COC(=O)c1ccc(OCC(=O)Nc2nn(-c3ccccc3)nc2C(N)=O)cc1	51.8% (active)
COc1ccccc1-c1cc(-c2cc(Cl)ccc2O)n[nH]1	-8%
N=c1c2c(n(Cc3ccc(Cl)c(Cl)c3)c3c1CCC3)CCCC2	63.8% (active)
CC(=O)c1c(C)[nH]c(C(=O)OCC(=O)Nc2cc(C)on2)c1C	7.8%
Cc1ccc(-c2csc3nc(C)n(-n4c(C)ccc4C)c(=O)c23)o1	10.1%
COc1ccc(OC)c(NC(=O)c2nnn(Cc3ccc(Br)cc3F)c2N)c1	18.8%
CC(NC(=O)Cn1cnc2c1c(=O)n(C)c(=O)n2C)c1ccccc1 (configuration not stated)	-1.6%
COc1cccc2sc(Nc3nnc(-c4cccs4)o3)nc12	65.3% (active)
CC(=O)Oc1cccc2c1C(=O)c1c(OC(C)=O)cc(C(=O)O)cc1C2=O	25.5%
CCOC(=O)C1=C(c2ccccc2)Nc2ncnn2C1c1ccccn1 (configuration not stated)	-3.2%
CC[C@]1(O)C[C@@H]2CN(CCc3c([nH]c4ccccc34)[C@@](C(=O)OC)(c3cc4c(cc3OC)N(C)[C@H]3[C@@](O)(C(=O)OC)[C@H](OC(C)=O)[C@]5(CC)C=CCN6CC[C@]43[C@@H]65)C2)C1	67.3% (active)
CCC(=O)Oc1ccc(-c2nc(-c3cccnc3)no2)cc1	-4.4%
CCOC(=O)c1[nH]c2c(c1C)C(=O)CC(c1ccc(OC)c(OC)c1)C2 (configuration not stated)	-13.8%
COc1cc(C(=O)Nc2ccc(NC(=O)c3ccco3)nc2)cc(OC)c1OC	-2.5%
Cc1cc2c(c(=O)o1)C1(C(=O)N(C)c3ccccc31)C(C#N)=C(N)O2 (configuration not stated)	-8.3%
Nc1nc(NC(=O)c2cccnc2)nn1-c1ccccc1	3.1%
COc1ccc(NC(=O)N(CCC(C)C)C(C)c2ccccn2)c(OC)c1 (configuration not stated)	-1.9%
CC1(C)CC(=O)C2=C(C1)NC(SCC(=O)Nc1ccccc1)=C(C#N)C21CCCCC1	-19.2%
CCCCCOC(=O)c1[nH]c2c(c1C)C(=O)CC(c1ccco1)C2 (configuration not stated)	68.9% (active)
CCCCCC(=O)Nc1ccc2oc(-c3cncc(Br)c3)nc2c1	-3.1%
CCN(CC)C(=O)CSc1nnc(-c2cccs2)n1Cc1ccco1	17.7%

SMILES	cytotoxicity
COc1ccc(N2CCN(c3nc4c(c(=O)[nH]c(=O)n4C)n3CCCc3ccccc3)CC2)cc1	-7.6%
CC(C)Cc1ccc(C#N)c(SCC(N)=O)n1	-5.5%
CCOC(=O)COC(=O)c1ccc(O)cc1	-3.6%
COc1ccc(OC)c(Nc2cc(-c3ccccc3)nc(N)n2)c1	68.5% (active)
COc1ccc(C2CC(=O)c3cnc(NC(=O)c4cc(OC)cc(OC)c4)nc3C2)cc1 (configuration not stated)	-16.4%
c1ccc(OCc2nn3c(Cn4nnc5ccccc54)nnc3s2)cc1	-15.5%
CCN(Cc1ccccc1)S(=O)(=O)c1ccc(C(=O)Nc2nnc(C3CC3)o2)cc1	4.1%
Cn1nc(-c2ccc(Cl)cc2)c2cc(C(=O)NCCCN3CCOCC3)sc21	8.3%
COC(=O)c1c(NC(=O)c2ccc(Br)s2)sc2c1CCC2	53.5% (active)
CCN1CCN(c2ncc(C(=O)N3CCCc4ccccc43)c3ccccc23)CC1	-18.1%
CC(=O)N1CC=C2C(C#N)=C(N)C(C#N)(C#N)[C@H](c3ccoc3)[C@H]2C1	9.7%
CCOC(=O)COn1c(=O)c[n+]([O-])c2ccccc21	-1.5%
COc1ccc(-c2cc3ccccc3n2CC(O)CNC(CO)(CO)CO)cc1 (configuration not stated)	6.1%
CC(=NCc1ccccc1)C1=C(O)COC1=O	2.9%
O=C(c1ccco1)N1CCN(c2c(-c3ccccc3)c3cc(Cl)ccc3[nH]c2=O)CC1	83.6% (active)
Cc1cc(NC(=O)c2cc(-c3cccs3)nc3ccccc23)no1	13.3%
COc1cc(-c2nnc3n2N=C(c2ccccc2)CS3)cc(OC)c1OC	57.4% (active)
CCOc1ccccc1Nc1nc(N)nc(CSc2nncn2C)n1	-1.9%
CN(C)c1ccc(C(=S)N2CCOCC2)cc1Br	-13.8%
O=C(O)C1CC(=O)N(c2ccc(F)c(F)c2)C1 (configuration not stated)	-4.7%
CCOC(=O)C1CCCN(CC(=O)Nc2c(C(=O)OC)[nH]c3ccc(C)cc23)C1 (configuration not stated)	-8.3%
O=C1CC(c2cccs2)c2cc3c(cc2N1)OCCO3 (configuration not stated)	5.6%
CCCCCCSC1=C(C#N)C(c2ccc(C)o2)CC(=O)N1 (configuration not stated)	-8%

SMILES	cytotoxicity
O=C(Nc1nccs1)c1ccc(Br)o1	-3.3%
CCOC(=O)N1CCN(C(=O)c2cn(C)c(=O)c3c2c2ccccc2n3C)CC1	-11.5%
CC1CC(C)CN(c2oc(-c3ccccc3Cl)nc2C#N)C1 (configuration not stated)	2.5%
CN(CCOC(=O)c1ccc2c(c1)OCCO2)Cc1ccccc1	-14%
O=C(CN1CCOc2ccccc21)N1CCCC1	4.1%
C=CCOc1nc2c(c(=O)n(Cc3ccc(Cl)cc3)c(=O)n2C)n1C	6.6%
Cc1cccc(NC(=O)c2cc3c(n(-c4ccccc4)c2=O)CCCC3=O)n1	9.4%
CNC(=O)C1CC(=O)N(Cc2ccc3c(c2)OCO3)C(=Nc2ccc(F)cc2)S1 (configuration not stated)	3.4%
Cn1cc(/C=N/n2cnc3scc(-c4ccccc4)c3c2=O)c2ccccc21	68.4% (active)
CC(Sc1ccc2ccccc2n1)C(=O)O (configuration not stated)	4.7%
CC1(C)C(c2cccs2)=NC(c2ccccc2)N1O (configuration not stated)	-25.9%
COc1cc2cc3c(N)c(C(=O)NCc4ccco4)sc3nc2cc1OC	31.5%
COc1ccc(CCC(C(O)C(F)(F)F)S(=O)c2ccccc2)cc1 (configuration not stated)	-3.4%
CCOC(=O)c1c(-c2cccs2)csc1NC(=O)CN1CC(C)OC(C)C1 (configuration not stated)	61.1% (active)
COc1cccc(C2=CC(c3ccc(OC)c(OC)c3OC)n3nnnc3N2)c1 (configuration not stated)	-3.9%
CN(C)/C=C1/Sc2ccccc2C1=O	-34.3%
CCC(C)Oc1cccc(OCCCCN2C(=O)NC(C)(C)C2=O)c1 (configuration not stated)	8.5%
CN(C)CCCNc1ncnc2c1cnn2-c1ccccc1	-5.5%
CCC(C)(C)n1nnnc1C(c1cc2ccc(C)cc2[nH]c1=O)N(Cc1cccnc1)Cc1ccco1 (configuration not stated)	23.4%
COc1cccc2sc(Nc3nnc(-c4ccccc4Cl)o3)nc12	52.9% (active)
COC(=O)c1ccc(Sc2ccc(C)cc2)c(N)c1	9.4%
O=C(Nc1ccccc1N1CCN(C(=O)c2ccccc2)CC1)c1cc2ccccc2o1	-8.3%
CN(CC(=O)NCc1cccs1)S(=O)(=O)c1cccc2cccnc12	-9.8%
